# In publication PMC7862700, “An all-to-all approach to the identification of sequence-specific readers for epigenetic DNA modifications on cytosine”:
# Experiments:
# Assay in all cases: DAPPL (digital affinity profiling via proximity ligation, sequencing); 10 mM Tris-HCl pH 7.5, 50 mM NaCl, 1 mM DTT, 4% glycerol, room temperature, 30 min; GST-TFs on glutathione beads, 16-mer random dsDNA library, 0.1% formaldehyde crosslink after washing; high values mean tight binding
# FLI1 = target: T1, FLI1 (Homo sapiens, UniProt Q01543 1-452); details: protein: recombinant; tags: N-terminal GST; dsDNA, one strand shown
# T1 sequence: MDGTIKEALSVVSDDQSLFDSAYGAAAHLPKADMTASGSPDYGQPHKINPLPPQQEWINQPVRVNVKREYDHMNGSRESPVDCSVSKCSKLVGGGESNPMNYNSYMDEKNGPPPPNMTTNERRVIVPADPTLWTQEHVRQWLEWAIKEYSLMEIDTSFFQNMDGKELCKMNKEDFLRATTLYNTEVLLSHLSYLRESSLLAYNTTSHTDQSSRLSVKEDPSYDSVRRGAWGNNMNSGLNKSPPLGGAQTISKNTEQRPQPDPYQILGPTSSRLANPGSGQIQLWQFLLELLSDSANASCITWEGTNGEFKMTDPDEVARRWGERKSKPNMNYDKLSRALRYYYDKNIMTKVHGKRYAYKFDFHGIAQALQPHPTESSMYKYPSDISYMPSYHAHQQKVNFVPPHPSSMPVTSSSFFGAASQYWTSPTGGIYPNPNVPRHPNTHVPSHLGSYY
# Outline: (§1)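 Human transcription factors fused to GST were expressed in yeast, captured on glutathione beads, given DNA barcodes and pooled with a GST-only negative control. Pools were incubated with 200 nmole of a 16-mer random double-stranded DNA library in Tris/NaCl/DTT/glycerol buffer at room temperature for 30 min. They were then washed, crosslinked with 0.1% formaldehyde, proximity-ligated (BsaI/T4 ligase, 1 h, 37 °C), PCR-amplified and sequenced on an Illumina NextSeq500. Binding signal is each 6-mer's read frequency for a factor divided by its frequency for the GST control.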
# ELK1 = target: T2, ELK1 (Homo sapiens, UniProt P19419 1-428); details: protein: recombinant; tags: N-terminal GST; dsDNA, one strand shown
# T2 sequence: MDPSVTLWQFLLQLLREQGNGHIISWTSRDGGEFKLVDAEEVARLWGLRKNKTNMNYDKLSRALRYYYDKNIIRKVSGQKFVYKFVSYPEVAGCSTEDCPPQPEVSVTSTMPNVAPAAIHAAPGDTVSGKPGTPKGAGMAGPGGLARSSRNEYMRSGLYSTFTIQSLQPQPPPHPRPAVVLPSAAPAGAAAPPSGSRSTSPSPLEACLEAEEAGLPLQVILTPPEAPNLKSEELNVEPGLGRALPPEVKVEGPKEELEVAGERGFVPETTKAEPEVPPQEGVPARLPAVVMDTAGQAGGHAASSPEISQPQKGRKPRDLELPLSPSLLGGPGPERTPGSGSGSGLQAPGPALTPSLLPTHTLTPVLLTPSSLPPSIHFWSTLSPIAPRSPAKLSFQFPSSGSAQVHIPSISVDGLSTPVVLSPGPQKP
# Outline: as §1
# GABPA = target: T3, GABPA (Homo sapiens, UniProt Q06546 1-454); details: protein: recombinant; tags: N-terminal GST; dsDNA, one strand shown
# T3 sequence: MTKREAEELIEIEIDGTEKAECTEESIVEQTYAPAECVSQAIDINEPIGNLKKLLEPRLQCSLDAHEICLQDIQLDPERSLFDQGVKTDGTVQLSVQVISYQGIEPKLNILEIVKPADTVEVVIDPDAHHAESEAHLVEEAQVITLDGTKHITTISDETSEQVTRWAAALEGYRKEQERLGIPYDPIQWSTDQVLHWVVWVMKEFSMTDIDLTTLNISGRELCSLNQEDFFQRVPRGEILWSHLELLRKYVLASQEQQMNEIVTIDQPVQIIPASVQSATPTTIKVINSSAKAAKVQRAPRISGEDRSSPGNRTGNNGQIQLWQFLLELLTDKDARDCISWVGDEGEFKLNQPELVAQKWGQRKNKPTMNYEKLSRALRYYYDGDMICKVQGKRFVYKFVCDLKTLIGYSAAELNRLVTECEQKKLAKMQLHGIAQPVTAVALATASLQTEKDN
# Outline: as §1
# ERG = target: T4, ERG (Homo sapiens, UniProt P11308 1-479); details: protein: recombinant; tags: N-terminal GST; dsDNA, one strand shown
# T4 sequence: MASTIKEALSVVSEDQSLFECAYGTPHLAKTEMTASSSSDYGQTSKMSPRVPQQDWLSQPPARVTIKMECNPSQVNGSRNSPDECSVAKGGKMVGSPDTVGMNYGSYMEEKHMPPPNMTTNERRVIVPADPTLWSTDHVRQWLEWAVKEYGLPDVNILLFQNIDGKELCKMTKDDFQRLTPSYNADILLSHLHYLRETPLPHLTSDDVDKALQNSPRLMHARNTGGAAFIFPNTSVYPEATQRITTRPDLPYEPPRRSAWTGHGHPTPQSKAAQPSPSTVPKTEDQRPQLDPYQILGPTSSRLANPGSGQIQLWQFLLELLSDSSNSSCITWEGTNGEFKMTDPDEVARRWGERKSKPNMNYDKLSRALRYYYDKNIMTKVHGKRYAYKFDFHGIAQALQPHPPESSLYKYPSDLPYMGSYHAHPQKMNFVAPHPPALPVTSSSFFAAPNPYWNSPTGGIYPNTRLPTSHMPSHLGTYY
# Outline: as §1
# ELF1 = ELF1 (Homo sapiens, UniProt P32519 1-619); details: protein: recombinant; tags: N-terminal GST; dsDNA, one strand shown
# Outline: as §1
# EHF = target: T5, EHF (Homo sapiens, UniProt Q9NZC4 1-300); details: protein: recombinant; tags: N-terminal GST; dsDNA, one strand shown
# T5 sequence: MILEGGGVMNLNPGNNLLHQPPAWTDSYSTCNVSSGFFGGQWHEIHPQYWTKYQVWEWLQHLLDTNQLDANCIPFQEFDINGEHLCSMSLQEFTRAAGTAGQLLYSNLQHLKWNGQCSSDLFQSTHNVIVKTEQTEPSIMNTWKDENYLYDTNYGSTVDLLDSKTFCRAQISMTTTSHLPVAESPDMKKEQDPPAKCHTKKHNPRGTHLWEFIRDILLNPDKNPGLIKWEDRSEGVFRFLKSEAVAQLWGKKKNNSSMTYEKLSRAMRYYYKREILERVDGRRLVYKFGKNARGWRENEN
# Outline: as §1
# SPI1 = SPI1 (Homo sapiens, UniProt P17947 1-270); details: protein: recombinant; tags: N-terminal GST; dsDNA, one strand shown
# Outline: as §1
# SPIB = SPIB (Homo sapiens, UniProt Q01892 1-262); details: protein: recombinant; tags: N-terminal GST; dsDNA, one strand shown
# Outline: as §1
# ELK3 = target: T6, ELK3 (Homo sapiens, UniProt P41970 1-407); details: protein: recombinant; tags: N-terminal GST; dsDNA, one strand shown
# T6 sequence: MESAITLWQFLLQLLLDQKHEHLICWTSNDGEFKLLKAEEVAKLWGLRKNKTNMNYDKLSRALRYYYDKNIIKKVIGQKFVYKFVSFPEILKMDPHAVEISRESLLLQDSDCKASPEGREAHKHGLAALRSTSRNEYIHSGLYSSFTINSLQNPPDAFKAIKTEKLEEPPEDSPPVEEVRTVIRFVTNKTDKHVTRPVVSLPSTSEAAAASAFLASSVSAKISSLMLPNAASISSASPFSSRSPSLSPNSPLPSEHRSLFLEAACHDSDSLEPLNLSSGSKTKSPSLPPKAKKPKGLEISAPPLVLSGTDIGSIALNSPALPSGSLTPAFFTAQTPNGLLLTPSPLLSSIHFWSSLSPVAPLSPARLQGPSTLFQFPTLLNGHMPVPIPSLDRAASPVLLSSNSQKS
# Outline: as §1
# FEV = target: T7, FEV (Homo sapiens, UniProt Q99581 1-238); details: protein: recombinant; tags: N-terminal GST; dsDNA, one strand shown
# T7 sequence: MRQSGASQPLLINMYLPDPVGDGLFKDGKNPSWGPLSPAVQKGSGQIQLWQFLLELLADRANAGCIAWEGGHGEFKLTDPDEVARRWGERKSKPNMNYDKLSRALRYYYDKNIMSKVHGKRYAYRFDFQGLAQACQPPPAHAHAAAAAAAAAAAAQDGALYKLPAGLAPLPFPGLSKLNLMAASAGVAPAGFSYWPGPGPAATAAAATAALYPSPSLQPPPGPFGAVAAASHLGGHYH
# Outline: as §1
# ETV5 = ETV5 (Homo sapiens, UniProt P41161 1-510); details: protein: recombinant; tags: N-terminal GST; dsDNA, one strand shown
# Outline: as §1
# HSF1 = HSF1 (Homo sapiens, UniProt Q00613 1-529); details: protein: recombinant; tags: N-terminal GST; chain copies: 3; dsDNA, one strand shown
# Outline: as §1
# SPIC = target: T8, SPIC (Homo sapiens, UniProt Q8N5J4 1-248); details: protein: recombinant; tags: N-terminal GST; dsDNA, one strand shown
# T8 sequence: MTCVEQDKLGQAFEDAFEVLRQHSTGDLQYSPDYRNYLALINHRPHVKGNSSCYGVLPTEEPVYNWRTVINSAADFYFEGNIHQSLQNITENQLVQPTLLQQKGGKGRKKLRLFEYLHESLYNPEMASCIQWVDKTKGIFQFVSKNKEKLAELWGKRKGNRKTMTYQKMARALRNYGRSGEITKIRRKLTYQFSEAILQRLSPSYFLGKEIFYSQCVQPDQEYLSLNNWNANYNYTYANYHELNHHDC
# Outline: as §1
# ELF4 = ELF4 (Homo sapiens, UniProt Q99607 1-663); details: protein: recombinant; tags: N-terminal GST; dsDNA, one strand shown
# Outline: as §1
# ELK4 = target: T9, ELK4 (Homo sapiens, UniProt P28324-2 1-405); details: protein: recombinant; tags: N-terminal GST; dsDNA, one strand shown
# T9 sequence: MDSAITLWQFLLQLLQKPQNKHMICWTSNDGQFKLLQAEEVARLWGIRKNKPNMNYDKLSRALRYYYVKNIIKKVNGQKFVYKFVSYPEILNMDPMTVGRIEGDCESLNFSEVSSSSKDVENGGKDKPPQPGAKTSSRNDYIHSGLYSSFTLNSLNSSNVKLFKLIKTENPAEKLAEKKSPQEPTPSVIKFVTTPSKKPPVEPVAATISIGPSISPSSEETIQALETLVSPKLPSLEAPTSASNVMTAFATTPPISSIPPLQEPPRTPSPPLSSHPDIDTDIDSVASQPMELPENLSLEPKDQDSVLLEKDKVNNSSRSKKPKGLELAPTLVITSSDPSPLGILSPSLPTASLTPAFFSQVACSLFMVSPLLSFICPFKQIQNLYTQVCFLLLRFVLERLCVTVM
# Outline: as §1
# ETV2 = target: T10, ETV2 (Homo sapiens, UniProt O00321 1-342); details: protein: recombinant; tags: N-terminal GST; dsDNA, one strand shown
# T10 sequence: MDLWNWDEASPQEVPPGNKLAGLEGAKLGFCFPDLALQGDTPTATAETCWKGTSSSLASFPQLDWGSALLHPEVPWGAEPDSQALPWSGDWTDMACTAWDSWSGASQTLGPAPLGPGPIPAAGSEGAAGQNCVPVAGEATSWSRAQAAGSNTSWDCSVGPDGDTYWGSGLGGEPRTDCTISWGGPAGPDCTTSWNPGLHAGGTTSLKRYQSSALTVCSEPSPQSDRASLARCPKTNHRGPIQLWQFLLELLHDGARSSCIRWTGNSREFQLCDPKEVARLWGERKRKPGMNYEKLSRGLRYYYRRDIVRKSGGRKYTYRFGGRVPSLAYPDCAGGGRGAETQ
# Outline: as §1
# ELF3 = target: T11, ELF3 (Homo sapiens, UniProt P78545 1-371); details: protein: recombinant; tags: N-terminal GST; dsDNA, one strand shown
# T11 sequence: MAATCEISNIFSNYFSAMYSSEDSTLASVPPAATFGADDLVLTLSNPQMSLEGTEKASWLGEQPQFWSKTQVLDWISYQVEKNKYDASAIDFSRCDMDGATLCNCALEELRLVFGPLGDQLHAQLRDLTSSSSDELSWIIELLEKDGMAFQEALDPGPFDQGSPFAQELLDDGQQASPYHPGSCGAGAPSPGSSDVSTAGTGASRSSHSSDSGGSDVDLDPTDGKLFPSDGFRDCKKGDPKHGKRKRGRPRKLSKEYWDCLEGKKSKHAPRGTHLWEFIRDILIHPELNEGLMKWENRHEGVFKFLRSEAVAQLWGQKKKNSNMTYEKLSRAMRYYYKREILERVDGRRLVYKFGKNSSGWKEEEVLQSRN
# Outline: as §1
# CRX = CRX (Homo sapiens, UniProt O43186 1-299); details: protein: recombinant; tags: N-terminal GST; dsDNA, one strand shown
# Outline: as §1
# ETV1 = ETV1 (Homo sapiens, UniProt P50549 1-477); details: protein: recombinant; tags: N-terminal GST; dsDNA, one strand shown
# Outline: as §1
# Sequence of ETV1 (P50549 whole entry): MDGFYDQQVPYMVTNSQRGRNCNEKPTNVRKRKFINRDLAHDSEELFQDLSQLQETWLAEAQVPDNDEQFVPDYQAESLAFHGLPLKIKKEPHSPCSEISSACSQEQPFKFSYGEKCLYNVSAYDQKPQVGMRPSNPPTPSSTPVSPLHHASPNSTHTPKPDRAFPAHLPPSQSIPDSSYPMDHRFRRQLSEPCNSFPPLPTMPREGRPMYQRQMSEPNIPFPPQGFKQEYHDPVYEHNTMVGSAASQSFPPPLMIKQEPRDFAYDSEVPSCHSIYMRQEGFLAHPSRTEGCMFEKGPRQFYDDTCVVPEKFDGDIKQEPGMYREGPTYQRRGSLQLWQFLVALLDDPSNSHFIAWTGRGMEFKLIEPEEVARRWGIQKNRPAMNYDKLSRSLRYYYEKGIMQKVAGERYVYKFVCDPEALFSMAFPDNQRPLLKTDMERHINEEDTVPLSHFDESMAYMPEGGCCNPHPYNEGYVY
# Sequence of SPIB (Q01892 whole entry): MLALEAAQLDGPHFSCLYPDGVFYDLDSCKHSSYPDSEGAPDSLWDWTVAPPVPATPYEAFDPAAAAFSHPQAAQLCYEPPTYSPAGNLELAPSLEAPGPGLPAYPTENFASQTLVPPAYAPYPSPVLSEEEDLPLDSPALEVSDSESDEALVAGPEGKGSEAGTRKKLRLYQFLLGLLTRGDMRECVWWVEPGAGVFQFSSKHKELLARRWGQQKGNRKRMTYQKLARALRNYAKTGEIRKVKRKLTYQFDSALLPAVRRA
# Sequence of ELF4 (Q99607 whole entry): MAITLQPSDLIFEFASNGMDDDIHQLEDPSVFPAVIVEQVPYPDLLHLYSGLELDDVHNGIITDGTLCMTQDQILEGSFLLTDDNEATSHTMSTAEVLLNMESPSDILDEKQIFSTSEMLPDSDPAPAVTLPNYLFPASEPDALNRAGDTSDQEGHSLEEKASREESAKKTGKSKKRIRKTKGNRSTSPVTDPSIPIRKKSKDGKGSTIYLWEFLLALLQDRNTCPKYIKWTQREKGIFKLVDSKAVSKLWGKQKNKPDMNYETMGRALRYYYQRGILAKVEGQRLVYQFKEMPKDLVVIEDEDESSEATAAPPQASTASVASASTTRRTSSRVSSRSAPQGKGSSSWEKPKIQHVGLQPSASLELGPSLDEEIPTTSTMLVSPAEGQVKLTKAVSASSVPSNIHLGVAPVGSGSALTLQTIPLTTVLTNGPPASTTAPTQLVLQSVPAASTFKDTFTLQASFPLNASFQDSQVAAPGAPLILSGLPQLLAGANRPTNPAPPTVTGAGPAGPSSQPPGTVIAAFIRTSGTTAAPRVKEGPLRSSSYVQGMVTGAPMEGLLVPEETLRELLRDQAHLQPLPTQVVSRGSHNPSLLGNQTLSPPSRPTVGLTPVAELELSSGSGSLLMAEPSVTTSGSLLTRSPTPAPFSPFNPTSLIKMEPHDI
# Sequence of ELF1 (P32519 whole entry): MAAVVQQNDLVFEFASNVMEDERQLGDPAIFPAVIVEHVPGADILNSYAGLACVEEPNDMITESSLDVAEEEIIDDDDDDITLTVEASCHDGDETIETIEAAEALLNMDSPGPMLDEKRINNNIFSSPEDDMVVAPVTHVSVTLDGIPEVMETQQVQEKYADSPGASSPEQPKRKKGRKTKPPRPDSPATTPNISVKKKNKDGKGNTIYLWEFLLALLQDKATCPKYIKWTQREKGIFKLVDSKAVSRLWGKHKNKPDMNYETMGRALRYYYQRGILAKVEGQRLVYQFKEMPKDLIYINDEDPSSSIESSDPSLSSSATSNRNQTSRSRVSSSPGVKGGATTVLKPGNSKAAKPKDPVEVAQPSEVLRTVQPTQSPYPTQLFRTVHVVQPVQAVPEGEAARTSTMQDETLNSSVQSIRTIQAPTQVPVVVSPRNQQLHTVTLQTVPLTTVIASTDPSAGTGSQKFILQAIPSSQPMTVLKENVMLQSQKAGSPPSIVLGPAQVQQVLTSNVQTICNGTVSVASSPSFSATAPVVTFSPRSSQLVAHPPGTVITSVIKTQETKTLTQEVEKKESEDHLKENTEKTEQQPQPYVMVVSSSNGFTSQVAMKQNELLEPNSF
# Sequence of HSF1 (Q00613 whole entry): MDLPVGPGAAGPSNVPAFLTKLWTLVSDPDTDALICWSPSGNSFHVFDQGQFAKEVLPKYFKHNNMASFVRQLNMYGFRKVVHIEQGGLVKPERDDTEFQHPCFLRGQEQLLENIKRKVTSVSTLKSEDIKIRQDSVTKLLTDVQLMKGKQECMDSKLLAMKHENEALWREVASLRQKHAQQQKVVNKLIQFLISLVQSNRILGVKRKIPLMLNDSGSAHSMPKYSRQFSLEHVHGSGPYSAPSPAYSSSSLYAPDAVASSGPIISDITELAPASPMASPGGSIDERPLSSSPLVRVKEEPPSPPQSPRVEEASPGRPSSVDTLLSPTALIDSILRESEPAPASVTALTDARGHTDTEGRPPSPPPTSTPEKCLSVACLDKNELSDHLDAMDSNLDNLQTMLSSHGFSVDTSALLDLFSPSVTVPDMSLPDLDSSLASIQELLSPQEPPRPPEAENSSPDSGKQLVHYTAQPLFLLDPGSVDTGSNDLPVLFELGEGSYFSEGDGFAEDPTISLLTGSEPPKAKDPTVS
# Sequence of ETV5 (P41161 whole entry): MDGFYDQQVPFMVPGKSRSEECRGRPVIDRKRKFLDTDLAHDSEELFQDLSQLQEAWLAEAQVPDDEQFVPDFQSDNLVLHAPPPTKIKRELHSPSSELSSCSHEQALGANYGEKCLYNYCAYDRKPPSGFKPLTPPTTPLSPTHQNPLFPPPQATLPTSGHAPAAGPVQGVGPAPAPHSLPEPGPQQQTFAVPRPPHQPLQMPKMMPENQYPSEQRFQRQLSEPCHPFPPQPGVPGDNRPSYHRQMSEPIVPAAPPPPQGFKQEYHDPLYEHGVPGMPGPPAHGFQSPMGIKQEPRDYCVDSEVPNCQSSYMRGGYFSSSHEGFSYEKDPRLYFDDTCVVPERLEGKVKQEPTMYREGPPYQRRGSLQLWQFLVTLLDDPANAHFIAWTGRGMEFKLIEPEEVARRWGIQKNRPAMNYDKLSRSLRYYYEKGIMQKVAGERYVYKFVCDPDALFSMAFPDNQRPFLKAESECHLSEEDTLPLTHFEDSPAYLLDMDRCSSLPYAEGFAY
# Sequence of CRX (O43186 whole entry): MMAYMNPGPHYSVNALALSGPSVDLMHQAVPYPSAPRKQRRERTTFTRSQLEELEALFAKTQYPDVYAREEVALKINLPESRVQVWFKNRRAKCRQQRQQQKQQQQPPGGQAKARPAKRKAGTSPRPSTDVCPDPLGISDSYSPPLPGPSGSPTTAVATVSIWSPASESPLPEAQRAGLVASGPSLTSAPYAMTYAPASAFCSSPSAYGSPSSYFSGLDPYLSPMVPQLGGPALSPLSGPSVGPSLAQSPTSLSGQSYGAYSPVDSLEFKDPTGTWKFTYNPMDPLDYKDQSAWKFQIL
sequence,measurement,setting,value
AATCCC,binding signal,FLI1,"1.36 fold enrichment (6-mer frequency, TF over GST control)"
same,binding signal,ELK1,"1.36 fold enrichment (6-mer frequency, TF over GST control)"
same,binding signal,GABPA,"1.38 fold enrichment (6-mer frequency, TF over GST control)"
same,binding signal,ERG,"1.42 fold enrichment (6-mer frequency, TF over GST control)"
same,binding signal,ELF1,"1.35 fold enrichment (6-mer frequency, TF over GST control)"
same,binding signal,EHF,"1.39 fold enrichment (6-mer frequency, TF over GST control)"
same,binding signal,SPI1,"1.26 fold enrichment (6-mer frequency, TF over GST control)"
same,binding signal,SPIB,"1.32 fold enrichment (6-mer frequency, TF over GST control)"
same,binding signal,ELK3,"1.13 fold enrichment (6-mer frequency, TF over GST control)"
same,binding signal,FEV,"1.41 fold enrichment (6-mer frequency, TF over GST control)"
same,binding signal,ETV5,"1.3 fold enrichment (6-mer frequency, TF over GST control)"
same,binding signal,HSF1,"2.47 fold enrichment (6-mer frequency, TF over GST control)"
same,binding signal,SPIC,"1.2 fold enrichment (6-mer frequency, TF over GST control)"
same,binding signal,ELF4,"1.33 fold enrichment (6-mer frequency, TF over GST control)"
same,binding signal,ELK4,"1.28 fold enrichment (6-mer frequency, TF over GST control)"
same,binding signal,ETV2,"1.37 fold enrichment (6-mer frequency, TF over GST control)"
same,binding signal,ELF3,"1.35 fold enrichment (6-mer frequency, TF over GST control)"
same,binding signal,CRX,"3.65 fold enrichment (6-mer frequency, TF over GST control)"
same,binding signal,ETV1,"1.42 fold enrichment (6-mer frequency, TF over GST control)"
